The text below walks through data of PubChem BioAssay.

The nature of assay [1]: antimalarial activity against Dd2 strain (AID 2302;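 active = growth inhibition above 50% at the single 2 µM test dose, taken to imply half-maximal potency below 2 µM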;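 note: 0% = DMSO untreated growth and 100% = chloroquine plus artemisinin killed control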). The following applies: P. falciparum Dd2 in RBCs, LDH growth readout, 72 h; at 2 µM; hits give high values.
Assay [2] can be described thus: human hepatoma cell viability loss – ATP luminescence, cytotoxicity control for P. falciparum antimalarial project, primary screen (AID 2303;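 active = inhibition above 50%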;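 note: 0% = DMSO wells and 100% = digitonin-killed cells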). The following applies: HepG2 viability, 24-48 h, at 10 µM, hits give high values.
Assay [3] concerns the target L-lactate dehydrogenase (Plasmodium falciparum (isolate CDC / Honduras)) (UniProt Q27743). As to the kind of experiment: PfLDH activity inhibition – cell lysate, 3D7 strain, counter-screen for P. falciparum growth inhibition project (AID 2304).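 Note: 0% = vehicle and 100% = reference inhibitor.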 The following applies: P. falciparum 3D7 crude extract, LDH APAD/NBT absorbance; at 2 µM; hits give high values. (The purpose of a counterscreen is to sort out artefacts and off-target activity.)

The nature of assay [4]: inhibition of 3D7 malaria parasite growth – strain 3D7 (AID 2306).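 Note: 0% = DMSO wells and 100% = chloroquine plus artemisinin control wells.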 The following applies: P. falciparum 3D7 erythrocytic growth, LDH absorbance, 72 h; at 2 µM; hits give high values.
For assay [5], the target named is Calcium-dependent protein kinase 1 (Plasmodium falciparum (isolate 3D7)) (UniProt P62344). As to the kind of experiment: PfCDPK1 kinase inhibitors, biochemical, TCAMS library (AID 1159585; cut-off not given, nearly all actives have IC50 up to about 0.98 µM;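 note: inhibitors leave more ATP so luminescence rises with inhibition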). Particulars: recombinant PfCDPK1, Kinase-Glo ATP depletion luminescence.
Calcium-dependent protein kinase 1 (Plasmodium falciparum (isolate 3D7)), sequence (P62344 whole entry, looked up): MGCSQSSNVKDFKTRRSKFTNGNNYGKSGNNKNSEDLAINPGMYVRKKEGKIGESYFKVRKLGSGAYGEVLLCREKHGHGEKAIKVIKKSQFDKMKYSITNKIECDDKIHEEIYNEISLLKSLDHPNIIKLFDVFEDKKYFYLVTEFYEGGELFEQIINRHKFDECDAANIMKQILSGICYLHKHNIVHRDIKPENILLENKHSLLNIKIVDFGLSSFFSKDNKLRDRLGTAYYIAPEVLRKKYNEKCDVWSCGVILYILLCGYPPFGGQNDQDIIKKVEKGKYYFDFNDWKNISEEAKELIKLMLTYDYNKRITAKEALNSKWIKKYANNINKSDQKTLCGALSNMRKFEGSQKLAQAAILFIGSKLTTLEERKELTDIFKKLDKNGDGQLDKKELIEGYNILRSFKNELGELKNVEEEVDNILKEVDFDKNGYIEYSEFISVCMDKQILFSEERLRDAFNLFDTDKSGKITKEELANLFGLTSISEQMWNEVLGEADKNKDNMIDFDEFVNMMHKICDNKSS
Assay [6] has as its target Plasmodium falciparum protein kinase 6 (PK6, PF3D7_1337100) (UniProt Q8IDW1). Put plainly: PfPK6 kinase inhibitors, biochemical, TCAMS library (AID 1159586). Particulars: recombinant PfPK6, Kinase-Glo ATP depletion luminescence.
Assay [7] deals with Protein kinase 7 (PK7), Plasmodium falciparum 3D7 (PF3D7_0213400) (UniProt Q7YTF7). Put plainly: inhibition of Plasmodium PK7 catalytic activity – biochemical, TCAMS antimalarial set, Kinase-Glo luminescence (AID 1159587). Particulars: recombinant PfPK7, Kinase-Glo ATP depletion luminescence.
Protein kinase 7 (PK7), Plasmodium falciparum 3D7 (PF3D7_0213400), sequence (Q7YTF7 1-343): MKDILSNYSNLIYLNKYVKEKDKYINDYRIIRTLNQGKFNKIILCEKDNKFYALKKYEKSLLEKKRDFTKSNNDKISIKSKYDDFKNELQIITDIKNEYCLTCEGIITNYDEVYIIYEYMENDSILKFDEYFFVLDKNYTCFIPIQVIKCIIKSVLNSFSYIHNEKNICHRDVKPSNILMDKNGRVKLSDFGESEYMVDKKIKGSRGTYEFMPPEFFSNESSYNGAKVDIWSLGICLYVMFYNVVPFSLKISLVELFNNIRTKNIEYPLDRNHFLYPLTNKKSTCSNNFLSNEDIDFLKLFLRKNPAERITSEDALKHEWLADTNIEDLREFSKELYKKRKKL
The target in assay [8] is Calcium-dependent protein kinase 4 (Plasmodium falciparum (isolate 3D7)) (UniProt Q8IBS5). As to the kind of experiment: PfCDPK4 kinase inhibitors, biochemical, TCAMS library (AID 1159588; cut-off not given, nearly all actives have IC50 up to about 0.91 µM). Particulars: recombinant PfCDPK4, Kinase-Glo ATP depletion luminescence. For orientation: Kinase-Glo reads ATP consumption through a luciferase reaction.
Calcium-dependent protein kinase 4 (Plasmodium falciparum (isolate 3D7)), sequence (Q8IBS5 whole entry, looked up): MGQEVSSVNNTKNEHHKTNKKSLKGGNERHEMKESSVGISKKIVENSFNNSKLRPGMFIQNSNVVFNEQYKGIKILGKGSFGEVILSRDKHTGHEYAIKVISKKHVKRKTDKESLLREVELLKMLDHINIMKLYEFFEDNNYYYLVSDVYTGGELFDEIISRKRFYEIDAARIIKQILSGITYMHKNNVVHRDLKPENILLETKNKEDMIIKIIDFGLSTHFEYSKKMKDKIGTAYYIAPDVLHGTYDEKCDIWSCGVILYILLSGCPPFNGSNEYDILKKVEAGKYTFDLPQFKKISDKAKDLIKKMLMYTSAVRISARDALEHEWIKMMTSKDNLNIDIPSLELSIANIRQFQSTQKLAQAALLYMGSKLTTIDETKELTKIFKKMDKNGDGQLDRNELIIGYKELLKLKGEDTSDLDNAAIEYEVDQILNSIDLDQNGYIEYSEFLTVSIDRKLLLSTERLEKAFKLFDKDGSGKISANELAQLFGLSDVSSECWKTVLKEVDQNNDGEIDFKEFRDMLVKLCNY

Several values for one entry are separate records, joined by “and”; a condition that tells them apart may be missing. Identical values can stand only once. Values without a mark were called inactive. For some assays here: Measured potencies and affinities stand elsewhere. Activity calls are given as the source filed them. Unless noted, the rule behind the calls is not given here.

L-lactate dehydrogenase (Plasmodium falciparum (isolate CDC / Honduras)), sequence (Q27743 whole entry, looked up): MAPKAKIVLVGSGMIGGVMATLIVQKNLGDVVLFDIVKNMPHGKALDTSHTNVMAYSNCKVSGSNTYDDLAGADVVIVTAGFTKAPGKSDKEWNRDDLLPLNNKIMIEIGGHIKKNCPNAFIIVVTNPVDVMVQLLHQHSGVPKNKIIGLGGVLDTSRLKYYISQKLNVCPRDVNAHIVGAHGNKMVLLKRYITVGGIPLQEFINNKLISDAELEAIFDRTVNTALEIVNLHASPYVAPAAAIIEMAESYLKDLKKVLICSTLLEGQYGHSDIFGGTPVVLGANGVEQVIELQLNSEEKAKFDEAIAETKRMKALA
Plasmodium falciparum protein kinase 6 (PK6, PF3D7_1337100), sequence (Q8IDW1 1-305): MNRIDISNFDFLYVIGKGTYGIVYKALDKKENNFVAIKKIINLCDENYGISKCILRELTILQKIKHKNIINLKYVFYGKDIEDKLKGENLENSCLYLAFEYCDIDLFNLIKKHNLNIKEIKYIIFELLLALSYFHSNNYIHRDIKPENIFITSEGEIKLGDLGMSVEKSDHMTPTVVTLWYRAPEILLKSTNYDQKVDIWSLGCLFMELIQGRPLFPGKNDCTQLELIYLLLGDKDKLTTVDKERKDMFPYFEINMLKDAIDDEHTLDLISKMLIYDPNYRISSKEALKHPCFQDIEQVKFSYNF

`CC(Cc1ccc(SC(C)(C)C)cc1)NCC(O)c1cccc(Cl)c1` (configuration not stated): the growth inhibition in assay [1] and in assay [4] was 99% (active) each time. Moreover, the inhibition in assay [2] is 14%; in assay [3], -7%. For the same molecule, the result in assay [5], in assay [6], in assay [7] and in assay [8] was inactive.

On to `O=C(/C=C/c1ccccc1Cl)NC1CCC(CN2[C@@H]3CC[C@H]2CC(c2c[nH]c4ccccc24)C3)CC1` (some centres not stated), for which the growth inhibition in assay [1] is 98% (active); in assay [4], 102% (active). Further, the inhibition in assay [2] is 56% (active); in assay [3], 3%. The result in assay [5], in assay [6], in assay [7] and in assay [8] was inactive.

Turning to `CC[C@H]1CN2CCc3cc(OC)c(OC)cc3[C@@H]2C[C@@H]1C[C@H]1NCCc2c1cc(OC)c(O)c2Cl`, the growth inhibition is 101% (active) in assay [1] and 100% (active) in assay [4]. In addition, the values for the inhibition in assay [2] and in assay [3] were 51% (active) and 2%, respectively. Besides, the outcome in assay [5], in assay [6], in assay [7] and in assay [8] was inactive.

On to `Cc1nc(C)c(-c2ccc(Oc3ccc(OC(F)(F)F)cc3)cc2)c(OC(=O)N(CCNC(C)C)C(C)C)c1Br`, for which the growth inhibition in assay [1] is 97% (active); in assay [4] it was 98% (active). For the same molecule, the inhibition was 35% in assay [2] and -2% in assay [3]. The outcome in assay [5], in assay [6], in assay [7] and in assay [8] was inactive.

As to `O=C(CSc1ccc(Cl)cc1)NC1CCC(CN2CCC(c3c[nH]c4ccccc34)CC2)CC1` (configuration not stated), the growth inhibition was 21% in assay [1] and 95% (active) in assay [4]. For the same molecule, the inhibition in assay [2] was 41%; in assay [3], -3%. Besides, the outcome in assay [5], in assay [6], in assay [7] and in assay [8] was inactive.

In the case of `O=C(/C=C/c1ccsc1)NC1CCC(CN2CCC(c3c[nH]c4ccccc34)CC2)CC1` (configuration not stated), the growth inhibition in assay [1] is 20%; in assay [4], 82% (active). In addition, the inhibition in assay [2] was 29%; in assay [3], -1%. The result in assay [5], in assay [6], in assay [7] and in assay [8] was inactive.

With `COCC(=O)N(Cc1cccc(-c2ccc(CNCCc3ccccc3)cc2)c1)C1CCN(Cc2ccccc2)CC1`, the growth inhibition in assay [1] was 45%; in assay [4], 93% (active). In addition, the figures for the inhibition in assay [2] and in assay [3] were 44% and 4%, respectively. In addition, the result in assay [5], in assay [6], in assay [7] and in assay [8] was inactive.

As to `O=C(CNC1CCCCC1)c1ccc(O)c(O)c1`, the growth inhibition in assay [1] is 99% (active); in assay [4] it was 102% (active). Also, the values for the inhibition in assay [2] and in assay [3] were 61% (active) and 4%, respectively. Also, the outcome in assay [5], in assay [6], in assay [7] and in assay [8] was inactive.

Consider `COC(=O)c1ccc(CC(C)NCC(O)c2cccc(Br)c2)cc1` (configuration not stated), for which the growth inhibition in assay [1] was 88% (active); in assay [4], 99% (active). Besides, the figures for the inhibition in assay [2] and in assay [3] were -6% and -2%, respectively. For the same molecule, the outcome in assay [5], in assay [6], in assay [7] and in assay [8] was inactive.

As for `CCCCc1ccc2[nH]cc(C3=CCN(C)CC3)c2c1Br`, the growth inhibition in assay [1] and in assay [4] was 94% (active) throughout. Moreover, the inhibition in assay [2] is 37%; in assay [3] it was -5%. Moreover, the result in assay [5], in assay [6], in assay [7] and in assay [8] was inactive.

Turning to `O=C(NCc1ccccc1)c1nn(CCCN2CCC3(CC2)C(=O)NCN3c2ccccc2)cc1-c1ccc(Cl)c(Cl)c1`, the growth inhibition in assay [1] is 21%; in assay [4] it was 88% (active). In addition, the figures for the inhibition in assay [2] and in assay [3] were 6% and -5%, respectively. The outcome in assay [5], in assay [6], in assay [7] and in assay [8] was inactive.

As for `O=C(/C=C/c1ccc(Cl)c(Cl)c1)NC1CCC(N2CCC(c3c[nH]c4ccccc34)CC2)CC1` (configuration not stated), the growth inhibition in assay [1] is 69% (active); in assay [4] it was 100% (active). In addition, the inhibition in assay [2] is 41%; in assay [3], 7%. Further, the outcome in assay [5], in assay [6], in assay [7] and in assay [8] was inactive.

In the case of `FC(F)(F)c1ccc(NC(=S)NC2CCC(CN3CCC(c4c[nH]c5ccccc45)CC3)CC2)cc1` (configuration not stated), the growth inhibition in assay [1] was 99% (active) and 100% (active); in assay [4] it was 100% (active) and 101% (active). The inhibition in assay [2] was 65% (active) and 92% (active); in assay [3] it was 2% and -1%. Further, the result in assay [5], in assay [6], in assay [7] and in assay [8] was inactive.

Take `CC[C@H]1CN2CC[C@H]1C[C@H]2[C@H](OC(=O)c1ccccc1)c1cc(C#N)nc2ccc(OC)cc12`: the growth inhibition in assay [1] was 49%; in assay [4], 97% (active). Also, the inhibition was 19% in assay [2] and -2% in assay [3]. The result in assay [5], in assay [6], in assay [7] and in assay [8] was inactive.

For `CC(C)(C)c1cc(/C=C/C(=O)NC2CCC(CN3CCC(c4c[nH]c5ccccc45)CC3)CC2)cc(C(C)(C)C)c1O` (configuration not stated), the growth inhibition in assay [1] was 100% (active); in assay [4], 101% (active) and 102% (active). Also, the inhibition was 98% (active) and 99% (active) in assay [2]; -3% and -5% in assay [3]. Moreover, the outcome in assay [5], in assay [6], in assay [7] and in assay [8] was inactive.

Consider `COc1ccccc1CC(C)NCC(O)c1cccc(Cl)c1` (configuration not stated), for which the growth inhibition in assay [1] is 98% (active); in assay [4], 97% (active). In addition, the figures for the inhibition in assay [2] and in assay [3] were 13% and -6%, respectively. Moreover, the outcome in assay [5], in assay [6], in assay [7] and in assay [8] was inactive.

As to `CC[C@H]1CN2CC[C@H]1C[C@H]2[C@H](O)c1cc(-c2ccccc2C(F)(F)F)nc2ccc(OC)cc12`, the growth inhibition in assay [1] was 99% (active); in assay [4], 98% (active). For the same molecule, the results for the inhibition in assay [2] and in assay [3] were -4% and -5%, respectively. Also, the outcome in assay [5], in assay [6], in assay [7] and in assay [8] was inactive.

Regarding `O=C(NC1CCC(CN2CCC(c3c[nH]c4ccccc34)CC2)CC1)c1ccc(-c2ccccc2[N+](=O)[O-])o1` (configuration not stated), the growth inhibition in assay [1] was 34%; in assay [4] it was 100% (active). Moreover, the inhibition in assay [2] is 24%; in assay [3] it was -2%. The outcome in assay [5], in assay [6], in assay [7] and in assay [8] was inactive.

For the molecule `CC(Cc1ccc(NC(=O)[C@@H](C)NCCc2cccc(Cl)c2)cc1)NCCc1cccc(Cl)c1` (some centres not stated), the growth inhibition in assay [1] was 54% (active); in assay [4], 99% (active). Also, the inhibition was 99% (active) in assay [2] and -1% in assay [3]. Besides, the outcome in assay [5], in assay [6], in assay [7] and in assay [8] was inactive.

One may read the inhibition as the drop in the measured response relative to a control, in per cent.
